Results reported in PubChem BioAssay (NCATS).
Results filed as inconclusive are left out. Active and inactive are the calls of the source. Calls follow the shape of the dose curve; as a rule, active = well fitted inhibition curve with a large enough effect; inconclusive = small, poorly fitted or top-dose-only effect; inactive = no such curve, though single readings can be large or run the other way.

These molecules were tested on Zika virus NS2B-NS3 protease (linked construct) (assay: Primary screen NINDS Rhodamine qHTS for Zika virus inhibitors (AID 1347160; also: nearly all actives have a fitted effect of over 55% in size)). Conditions: purified NS2B-NS3 protease, Rhodamine110 substrate fluorescence; series mostly up to 57.1 µM; activity change, negative = inhibition: at the top concentration.
Procedure, shortened: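 Each compound, titrated, sat 15 min with 25 nM linked protease before 1.5 microM Rhodamine110 substrate went in. Fluorescence gain over the next 15 min, in pH 8.0 Tris with Tween 20, gave Hill-fitted curves.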
% is scaled to controls: 0 for no effect and ±100 for the full control effect.

Row | SMILES | activity change, negative = inhibition | outcome
1 | CC1(C)CCCC2(C)C1CC(=O)C13CC(CCC12)C(O)(CO)C3 (stereo not drawn) | -18.5% [at 33.1 µM] (inactive) | –
2 | COc1ccc(/C=C/C(=O)O[C@H]2[C@H](O[C@H]3[C@@H]4C=CO[C@@H](O[C@@H]5O[C@H](CO)[C@@H](O)[C@H](O)[C@H]5O)[C@@H]4[C@@]4(CO)O[C@@H]34)O[C@@H](C)[C@H](O)[C@H]2OC(C)=O)cc1 | 24.7% [at 15.1 µM] (inactive) | –
3 | CC1(C)CCCC2(C)C(CO)C(CO)=CCC12 (stereo not drawn) | -10.6% (inactive) | –
4 | C[C@@H](O)[C@H](NC(=O)c1ccc(C#Cc2ccc(CN3CCOCC3)cc2)cc1)C(=O)NO | 16% (inactive) | –
5 | NC(=O)C(CCC(F)(F)F)N(Cc1ccc(-c2ncon2)cc1F)S(=O)(=O)c1ccc(Cl)cc1 (stereo not drawn) | – | inactive
6 | COC1/C=C/C(C)(O)C(SCC(N)C(=O)O)CC(=O)OC(C)C(C)CC/C=C/1C (stereo not drawn) | 12.8% [at 33.1 µM] (inactive) | –
7 | COc1ccc(CCC(=O)c2c(O)cc(O)cc2O[C@@H]2O[C@H](CO)[C@@H](O)[C@H](O)[C@H]2O)cc1 | -10.7% [at 33.1 µM] (inactive) | –
8 | OC[C@H]1O[C@@H](O[C@H]2[C@H](OCCc3ccccc3)O[C@H](CO)[C@@H](O)[C@@H]2O)[C@H](O)[C@@H](O)[C@@H]1O | -17.3% [at 33.1 µM] (inactive) | –
9 | O=C(Nc1ccccc1)N1CCN(Cc2ccc3ccccc3n2)CC1 | 21.3% (inactive) | –
10 | CC12CCC3c4ccc(O)cc4CCC3C1CC(OC1OC(C(=O)O)C(O)C(O)C1O)C2O (stereo not drawn) | 24.3% (inactive) | –
11 | CC1(C)CCCC2(C)C(C(=O)O)=CCC12 (stereo not drawn) | 20.7% (inactive) | –
12 | COC(=O)C(C)C1CCC2(C)C(=O)C=CC(C)(O)C2C1O (stereo not drawn) | -14.5% (inactive) | –
13 | Cc1cc(-c2cc(O)ccc2Cl)cc2nnc(Nc3ccc(OCCN4CCCC4)cc3)nc12 | 40.2% (inactive) | –
